ERG-DNA inh: inhibitors of human ERG Ets domain-DNA interaction; 370,000 tested, 0.028% active; Potency, µM (doses to about 76.9 µM), for inactives: at the top dose FP activity, negative = inhibition, hits mostly inhibitors; fluorescence polarization, His-ERG Ets domain / labelled DNA; active = well fitted inhibition curve with a large enough effect in the polarisation, with a control signal flat; inconclusive = small, poorly fitted or top-dose-only effect, or effect the other way, or a change in a side signal; inactive = no such curve, though single readings can be large or run the other way; the % refers to the polarisation;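 also: polarization taken with two DNA probes labelled with fluorescein and Texas red; potency is read from the fitted curve at half-maximal effect; % of control where 0% means no effect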
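His-tagged ERG Ets domain (1 uM in the protein solution; 300mM KCl, 50mM Tris-HCl, 1mM EDTA, 1mM DTT, pH 7.5) received compound, then a probe mix of 5 nM fluorescein-DNA and 100nM Texas-615-DNA. Fluorescence polarization was read for both dyes.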
RORg inh: inhibitors of mouse ROR gamma transcriptional activity; P51450; Drosophila S2 Gal4-RORgamma UAS-luciferase reporter, 20 h; Potency, µM (titrated, usually from 53.6 µM), without a hit: top-dose activity change, negative = inhibition, usual class: inhibitors; 310,000 tested, 5.4% active; AID 2551; also: potency is read from the fitted curve at half-maximal effect; % is scaled to controls: 0 for no effect and ±100 for the full control effect; nearly all actives have a fitted effect of over 60% in size
Target sequence (P51450 whole entry, looked up, the tested form may be a part): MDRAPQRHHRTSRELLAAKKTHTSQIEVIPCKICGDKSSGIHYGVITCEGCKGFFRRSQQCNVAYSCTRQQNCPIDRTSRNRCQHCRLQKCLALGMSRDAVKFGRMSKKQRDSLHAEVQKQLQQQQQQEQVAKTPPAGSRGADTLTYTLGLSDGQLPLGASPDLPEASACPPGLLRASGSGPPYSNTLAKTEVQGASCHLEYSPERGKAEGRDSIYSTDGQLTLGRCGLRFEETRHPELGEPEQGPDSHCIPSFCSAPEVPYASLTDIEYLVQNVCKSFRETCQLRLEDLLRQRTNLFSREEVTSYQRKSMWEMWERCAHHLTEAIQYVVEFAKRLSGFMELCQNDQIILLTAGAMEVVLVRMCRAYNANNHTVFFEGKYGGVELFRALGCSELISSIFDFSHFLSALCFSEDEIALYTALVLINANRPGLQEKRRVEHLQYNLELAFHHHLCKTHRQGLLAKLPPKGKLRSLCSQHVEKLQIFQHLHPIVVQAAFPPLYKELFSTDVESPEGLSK
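Drosophila Schneider cells stably carrying a metallothionein-driven Gal4 DBD–ROR gamma fusion and a UAS-Photinus luciferase reporter were exposed to compound for 1 hr, then induced with copper sulfate (700 uM final) for 20 hr at ambient temperature before luminescence reading.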
Giardia killer: kills Giardia lamblia; Giardia lamblia trophozoite viability; activity change, % at 7.66 µM, hits read low; 340,000 tested, 0.15% active; AID 540267; in the data active = activity change below about -80%; inconclusive = between about -30% and that limit;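 also: parasites exposed to compound for two days anaerobically before the ATP read; % is scaled to controls: 0 for no effect and ±100 for the full control effect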
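Killing of trophozoites was scored by loss of ATP luminescence after a 48 hrs anaerobic exposure to compounds at 37 deg C, using 100 cells per well.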
VP16 counter: counter-screen for ROR gamma inhibitors: Gal4-VP16 reporter; Drosophila S2 Gal4-VP16 UAS-luciferase, luminescence, 20 h; Potency, µM (highest dose often 53.6 µM), for the others: at the top dose activity, negative = inhibition, most hits filed as inhibitors; 310,000 tested, 3.5% active;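 also: Gal4-VP16 expression switched on by copper sulfate through the metallothionein promoter; potency is read from the fitted curve at half-maximal effect; % is scaled to controls: 0 for no effect and ±100 for the full control effect; nearly all actives have a fitted effect of over 50% in size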
a7 integrin act: activators of alpha7 integrin expression for muscular dystrophy; AID 624291; 350,000 tested, 0.064% active; Potency, µM (titrated, usually from 38.3 µM), without a hit: at the top dose activation, actives largely listed as activators; alpha7betagal myoblasts, beta-gal FDG fluorescence, 48 h;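 also: potency is read from the fitted curve at half-maximal effect; 100% = response of the positive control SU9516; nearly all actives have a fitted effect of over 60% in size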
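alpha7betagal+/- myoblasts (passage 13, 250/well) treated 48 h at 37C with compounds at 1:260 dilution of DMSO stock. Lysed, then beta-galactosidase activity read as FDG fluorescence (ex 480/em 540) after 30 min, with pre-read for autofluorescence.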
Active calls of the source: *; u = inconclusive; x = no result given; [ ] = another dose, or the depositor's remark. Many of the other results were omitted from the sample, so hits are more common in it than they were. Unless noted, calls follow the shape of the dose curve; as a rule, active = well fitted curve in the direction sought with a large enough effect; inconclusive = small, poorly fitted or top-dose-only effect, or another doubt; inactive = no such curve, though single readings can be large; an effect the other way counts as inactive or inconclusive.

SMILES	ERG-DNA inh	RORg inh	Giardia killer	VP16 counter	a7 integrin act
Cc1cc(C(=O)CCl)c(C)n1-c1cccc([N+](=O)[O-])c1	2%	8.9µM*	-3	u	0%
COc1ccc(O)c(/C=N/NC(=O)c2ccc(OCc3cccc(Br)c3)cc2)c1	-4%	5µM*	9	4.5µM*	-10%
O=C(NNC(=S)Nc1ccccc1Cl)C1CC1	-6%	11µM*	-10	u	19%
Cc1cccc(Nc2nnc(SCC3CCCCO3)s2)c1 (centres undefined)	0%	10µM*	0	-11%	3%
Cc1ccc(C(=O)O/N=C(\N)c2ccccn2)c(Cl)c1	7%	0.71µM*	-26	2.8µM*	u
COc1cc(SC#N)ccc1N=Cc1c(C)[nH]n(-c2ccc(Cl)cc2)c1=O	-8%	5.6µM*	8	5.6µM*	-9%
COc1ccc(NC(=S)NCCC2=CCCCC2)cc1OC	9%	2.5µM*	7	13µM*	-21%
O=C(NNC(=S)NCC1CCCO1)c1cc(Br)ccc1Cl (centres undefined)	-9%	3.2µM*	6	20µM*	14%
CCn1cc(C2=NC(C)CO2)c2ccccc21 (centres undefined)	-8%	10µM*	1	-28%	0%
CNC(=O)/C(=C\c1cccc(Oc2ccccc2)c1)NC(=O)c1ccccc1	3%	-15%	-4	0%	11µM*
COc1ccc(CCNC(=O)c2ccc3c(c2)CCN3S(=O)(=O)c2ccccc2)cc1	0%	x	x	x	x
COc1cc2ccccc2cc1C(=O)Nc1nnc(-c2ccncc2)o1	5%	7.1µM*	0	10µM*	6%
C=CCNC(=S)Nc1sc2c(c1C(=O)OCC)CC(C(C)C)OC2 (centres undefined)	1%	5µM*	5	4.5µM*	-42%
CCC1=C2CC[C@H]3C(=O)NC(=O)[C@H]3[C@H]2[C@@]2(C)C(=NCC(=O)OC)OC(=O)N2C1=O	x	-14%	x	-2%	x
O=C(c1ccc(F)cc1)C1CCN(CCn2c(=O)[nH]c3ccccc3c2=O)CC1	x	12%	x	-1%	x
CCN1CCN(c2ccc(NC(=O)c3ccc([N+](=O)[O-])o3)cc2Cl)CC1	-9%	-33%	u	4%[10 µM]	-75%
O=[N+]([O-])c1ccc(Nc2nc(N/N=C/c3cccc(F)c3)nc(N3CCCC3)n2)cc1	-4%	u	16	-30%	28%
Cc1cc(NC(=O)Cc2ccccc2)c2ccccc2n1	0%	u	-4	3.2µM*	u
COc1ccc(-n2c(-c3ccccc3)nnc2-c2ccc(Cl)cc2)cc1	7%	9%	-16	-12%	7%
O=C(Nc1ccc(S(=O)(=O)N2CCCC2)cc1)c1ccccc1	-5%	x	0	x	18%
S=C(Nc1ccccc1Cl)N(CCN1CCCCC1)Cc1ccco1	7%	u	1	-6%	4%
COc1ccc(-n2nc([N+](=O)[O-])c(=NCc3ccco3)n2O)cc1	11%	-15%	-5	-16%	-49%
COc1cccc(-c2nn(-c3ccccc3)cc2C(=O)Nc2nccs2)c1	-1%	6.3µM*	7	18µM*	14%
COc1ccc(CCNC(=O)CCc2c(C)nc3c4c(C)cc(C)nc4nn3c2C)cc1OC	-14%	x	x	x	x
N#CCSc1nnc(-c2sc3ccccc3c2Cl)o1	-2%	u	-15	20%	-53%
SMILES	ERG-DNA inh	RORg inh	Giardia killer	VP16 counter	a7 integrin act
CC(C)NC(=O)c1ccc2c3n(nc2c1)-c1ccccc1CO3	0%	4µM*	u	4.5µM*	2%
COc1cccc(-n2c(C)nc3c(cnn3-c3ccc(C)c(C)c3)c2=O)c1	-4%	x	x	x	x
C/C(=N\NC(=S)NC1CCCCC1)c1c(F)cccc1F	3%	0.63µM*	4	2.8µM*	-18%
CCc1nnc(NC(=O)CSc2nnc(-c3ccco3)o2)s1	-3%	11µM*	-27	u	12%
N#Cc1c(NC(=O)CSc2ncn[nH]2)sc2c1CCCC2	-7%	0.32µM*	6	0.11µM*	-35%
CCN(CC(=O)NCc1ccc(F)cc1)Cc1cc(=O)n2ccsc2n1	2%	6%	-21	-1%	-24%
O=C(O)CCCN1C(=O)/C(=C\c2ccco2)SC1=S	55%	4µM*	4	1.3µM*	-5%
CN(C1CCCCC1)S(=O)(=O)c1ccc(NC(=S)NC(=O)c2cccs2)cc1	6%	5.6µM*	43	u	-50%
Cc1cc2nc(C)n(CCCNC(=O)Nc3ccc(F)cc3)c2cc1C	7%	12%	3	4%	-7%
CCOc1ccc(-n2c(N)c(C(=O)NCc3ccco3)c3nc4ccccc4nc32)cc1	8%	u	0	1%	-28%
Cc1ccc(-c2csc(N(CCO)CCCn3c(C(F)(F)F)nc4cc(C(F)(F)F)ccc43)n2)cc1	0%	10µM*	12	u	21%
COCCNc1ccnc(-c2ccccc2CN(C)C)n1	x	14%	x	-6%	x
Cc1cc2nnc(SCc3ccc(F)cc3)n2c2ccccc12	4%	x	x	x	x
Cc1ccc(C(=O)OC/C(O)=C(\C#N)c2nc3ccccc3[nH]2)cc1S(=O)(=O)N1CCOCC1	x	u	15	u	-9%
Fc1ccc(NC(=S)NCCc2ccccn2)cc1	-3%	10µM*	-8	u	-12%
c1ccc(CCNc2ncnc3ccccc23)cc1	-3%	1.1µM*	-16	0.56µM*	15%
CCC(NC(=S)NCc1ccc(F)cc1)c1ccccc1 (centres undefined)	6%	3.5µM*	32	3.2µM*	36%
COc1ccccc1NC(=O)CCCCCN1C(=O)c2cccc([N+](=O)[O-])c2C1=O	17%	-1%	-20	2%	36%
COc1cccc(/C(O)=C/c2nc3ccc(C(=O)NCCc4cccc(C)c4)cc3[nH]c2=O)c1	14%	20%	28	u	-43%
Cc1nc2[nH]c(=S)[nH]c2cc1Br	-7%	11µM*	-3	-3%	5%
O=S(=O)(NCCCSc1ccccc1)c1ccccc1F	3%	1%	1	7%	-28%
COc1cccc(NC(=O)c2cc3cccc(OC)c3o/c2=N\O)c1	x	-37%	x	-28%	x
CCOC(=O)C1=C(C)NC(=S)N(C=O)C1c1ccccc1 (centres undefined)	1%	11µM*	-1	u	5%
CCCCNC(=S)NCc1ccc2[nH]c(C)cc2c1	4%	10µM*	15	u	6%
CN(CC(=O)NCc1cccs1)CC(=O)Nc1ccc(F)c(F)c1F	-12%	0%	-7	-3%	-9%
CC(/C=N/NC(=S)Nc1cccc(S(=O)(=O)N(C)C)c1)c1ccccc1 (centres undefined)	-3%	-30%	9	-15%	-1%
CC(=O)NC1(C(F)(F)F)C(=O)N(Cc2ccccc2)C2=C1C(=O)CC(C)(C)C2 (centres undefined)	3%	-2%	-4	-1%	-26%
CCc1ccc(N2C(=O)N(CC(=O)C(C)(C)C)c3ccccc3S2(=O)=O)cc1	-2%	x	x	x	x
COc1ccc(-c2csc(NC(=O)c3c(C)noc3C)n2)cc1F	2%	x	-4	x	2%
Cc1ccc2nc(NC(=O)c3ccc4c(c3)OCO4)sc2c1	x	7.9µM*	-22	u	11%
